Outcome data for 78 molecules are collected here from PubChem BioAssay AID492952 (Southern Research Specialized Biocontainment Screening …, 2010).

The whole screen tested about 2,300 compounds, of which about 1,500 (65%) were called active. The rule behind the calls is not given here. The set was probably picked from earlier hits. Some of the results follow. Results with a measured potency or affinity are listed apart.

A short description of this test: replicating M. tuberculosis growth inhibition, dose response, non-replicating M. tuberculosis project, H37Rv (AID 492952).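 Note: Mycobacterium tuberculosis grown in culture; growth inhibition read after a week of incubation.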 Conditions: series mostly up to 50 µM.
Regarding `CCCCSc1nnc(-c2cc(Br)ccc2N)c(=O)[nH]1`, the result was inactive.

In the case of `Cc1ccc(C(=O)CCNc2ccc(Br)cc2)o1`, the result was inactive.

As for `CC(Cc1cccs1)NC(=O)c1cccc(Cl)c1` (stereo not drawn), the result was inactive.

With `C/C(=N\NC(=O)c1cccs1)c1ccc2c(c1)OCO2`, the result was inactive.

With `Cc1ccc(C(=O)CCNc2ccc(F)c(Cl)c2)o1`, the molecule was called inactive.

For `Cc1ccc(NC(CC(=O)c2ccccc2)C(=O)O)cc1Cl` (stereo not drawn), the molecule was classed as inactive.

Regarding `CC(C)COc1ccc(C(=O)CCN2CCCCC2)cc1`, the result was inactive.

In the case of `COc1cc(C(=O)CCN2CCC(c3ccccc3)C2)cc(OC)c1OC` (stereo not drawn), the molecule was classed as inactive.

As for `CC(C)Oc1ccc(C(=O)CCN2CCCCC2)cc1`, the outcome was inactive.

In the case of `CCCCc1ccc(NS(=O)(=O)c2c(C)n(C)c(=O)n(C)c2=O)cc1`, the result was inactive.

Regarding `C=C(C)C1CC=C(C)/C(=N/NC(=O)CNc2ccc(OCC)cc2)C1` (stereo not drawn), the result was inactive.

For `CC1N(C)c2cccc3cccc(c23)N1C`, the outcome was inactive.

Regarding `CCCCCCCCCCn1ccc(=N)cc1`, the molecule was called inactive.

As to `CCc1ccc(OCCCC(=O)NCc2ccco2)cc1`, the result was inactive.

In the case of `Nc1ccc2c(c1)oc1ccccc12`, the outcome was inactive.

On to `CCOC(=O)c1cn(Cc2cccc(Cl)c2)nn1`, for which the outcome was inactive.

Regarding `COc1cc(/C=N/Nc2ccc(Cl)c(C(=O)O)c2)ccc1OC(=O)c1ccco1`, the outcome was inactive.

`COc1cc(/C=C2\C(=O)N(c3ccc(S(N)(=O)=O)cc3)N=C2C)ccc1OC(=O)c1ccco1`: the molecule was classed as inactive.

With `O=C(COc1ccccc1)NNc1nc2ccccc2s1`, the call was inactive.

As for `CC/C(=C\C=C\[C@@H]1C=C[C@@H]2CCC[C@H]2[C@@H]1C(=O)c1ccc[nH]1)[C@@H]1O[C@@H]([C@@H](C)C(=O)O)CC[C@@H]1C`, the call was inactive.

Regarding `Cc1cccc(NCc2ccc([N+](=O)[O-])s2)c1`, the result was inactive.

For `CCCc1nnc(-c2ccc(OC)cc2)o1`, the molecule was called inactive.

As to `CCc1ccc(C(=O)NC2CCCCC2)s1`, the outcome was inactive.

Regarding `CCc1cc(C=NC2CCCCC2)c(O)s1`, the outcome was inactive.

`CC(=O)c1c(O)cc(=O)n(-c2ccccc2)c1-c1ccc(C)cc1`: the molecule was classed as inactive.

Take `CCOC(=O)c1c(NC(=O)COC(=O)c2ccccn2)sc2c1CCC2`: the outcome was inactive.

Consider `O=C(Oc1cccc([N+](=O)[O-])c1)c1ccc2c(=O)n3c(nc2c1)CCC3`, for which the molecule was called inactive.

In the case of `Cc1ccc2c(CC(=O)OCC(=O)Nc3ccc(Cl)cn3)coc2c1`, the call was inactive.

For `Cc1ccc(NC(=O)CN(C)C2CCCCC2)cc1Br`, the call was inactive.

As to `O=C(Nc1ccccc1N1CCCC1)c1cccc(F)c1`, the molecule was classed as inactive.

In the case of `Cc1noc(C)c1COc1ccc(C(=O)Nc2ccccn2)cc1`, the outcome was inactive.

With `O=C(Nc1ncccc1O)c1ccc(Oc2ccccc2)cc1`, the molecule was called inactive.

`O=C(Nc1ncccn1)c1ccc([N+](=O)[O-])o1`: the molecule was classed as inactive.

As for `O=C(Nc1cccnc1)c1ccc(-c2ccc(Cl)cc2)o1`, the molecule was classed as inactive.

For `CCOC(=O)c1ccc(N=C2SC(C(=O)Nc3ccc(C(=O)O)cc3)CC(=O)N2Cc2cccs2)cc1` (stereo not drawn), the molecule was called inactive.

`COC(=O)C1=C(C(=O)OC)C(c2cc(Cl)ccc2O)c2sc(=O)[nH]c2S1` (stereo not drawn): the call was inactive.

For `Cc1ccc(SCCC(=O)OCC(=O)NCC2CCCCC2)cc1`, the result was inactive.

For the molecule `COc1ccccc1NC(=O)CCN1CCN(c2ccc(Cl)cc2)CC1`, the outcome was inactive.

For the molecule `CC(/C=C/c1ccco1)=N/NC(=O)c1ccc(C)nc1`, the result was inactive.

For the molecule `CC(/C=C/c1ccc2c(c1)OCO2)=N/NC(=O)C1COc2ccccc2O1` (stereo not drawn), the outcome was inactive.

As for `O=C(N/N=C/c1ccc(Br)s1)c1cccnc1`, the call was inactive.

As for `O=C(N/N=C/c1ccc[nH]1)c1ccc(Cl)cc1`, the molecule was classed as inactive.

In the case of `O=C(N/N=C/c1ccc[nH]1)c1cccnc1`, the call was inactive.

Take `Cn1cccc1/C=N/NC(=O)c1ccco1`: the molecule was called inactive.

As to `O=C(O)c1ccc(-n2nc(C(F)(F)F)c3c2CCCC3)cc1`, the molecule was classed as inactive.

As for `CCc1cc2c3c(c1)C(C)CC(C)(C)N3C(=O)/C2=C1\SC(=O)NC1=O` (stereo not drawn), the molecule was classed as inactive.

In the case of `COc1cccc(-c2nc(C=O)cs2)c1`, the molecule was called inactive.

For `Cc1ccnc(-n2c(C)cc(/C=C3\C(=O)NC(=S)N(C)C3=O)c2C)c1`, the molecule was called inactive.

On to `Cc1cc(C=C2C(=O)N(C)C(=S)N(C)C2=O)c(C)n1-c1cccnc1`, for which the call was inactive.

Turning to `CCCCCCCC(=O)NNC(=O)c1ccc(F)cc1`, the molecule was called inactive.

For `Cc1ccc(S(=O)(=O)CCC(=O)Nc2nc(-c3ccncc3)cs2)cc1`, the outcome was inactive.

As to `CCCCOc1ccc(NC(=O)CN2CCN(Cc3ccccc3)CC2)cc1`, the molecule was classed as inactive.

On to `O=C(NN=C1C2CC3CC1CC(Cl)(C3)C2)c1cccs1`, for which the molecule was classed as inactive.

Consider `Cc1ccc(NC(=O)C2COc3ccccc3O2)nc1` (stereo not drawn), for which the molecule was called inactive.

As to `CCC(=O)N/N=C/c1ccc(-c2ccc(Cl)cc2)o1`, the outcome was inactive.

Regarding `Cc1cccc(C)c1N1C(=O)CC(N2CCSCC2)C1=O` (stereo not drawn), the outcome was inactive.

Take `CCCCCCCC(=O)N/N=C(/C)c1c(O)cc(C)oc1=O`: the molecule was called inactive.

`Cc1cc(CN(C)C)c(O)c(C2(C)CCCCC2)c1`: the outcome was inactive.

With `COc1ccccc1C(c1nnnn1Cc1ccccc1)N1CCC(C(N)=O)CC1` (stereo not drawn), the outcome was inactive.

In the case of `O=C(N/N=C/c1ccc[nH]1)c1ccc2c(c1)OCO2`, the outcome was inactive.

For `O=C(CC1CC2CCC1C2)NCc1cccs1` (stereo not drawn), the outcome was inactive.

On to `O=C(NCc1cccs1)c1ccc(Br)o1`, for which the molecule was called inactive.

Regarding `CC(C)c1cc(C(=O)N/N=C/C=C/c2ccccc2)n[nH]1`, the molecule was classed as inactive.

For the molecule `Cc1cc(C(=O)N/N=C/c2cccc(Cl)c2Cl)no1`, the call was inactive.

Consider `CC1(CCc2ccc3c(c2)OCO3)NC(=O)c2ccccc2N1` (stereo not drawn), for which the call was inactive.

Regarding `O=C(N/N=C/c1cc(Br)cc(Cl)c1O)c1ccc2c(c1)OCO2`, the outcome was inactive.

As to `CC1=CC(=O)NP(=O)(Oc2ccc3ccccc3c2)N1` (stereo not drawn), the outcome was inactive.

Regarding `CC(=O)c1c(C)n(C)c2ccc(OC(=O)c3ccco3)cc12`, the result was inactive.

In the case of `CCN(CC)CCNC(=O)c1[nH]c2ccc(OCc3ccccc3)cc2c1C`, the result was inactive.

As for `Cc1cc2cc(CNC(=O)COc3ccccc3)ccc2n1C`, the result was inactive.

Regarding `CCOc1ccc(-c2ccc(SCC)nn2)cc1`, the call was inactive.

Take `Oc1ccccc1Nc1nc(NCC2CCCO2)c2ccccc2n1` (stereo not drawn): the outcome was inactive.

Regarding `CCCCCCC1CC(C)(C(=O)CNc2nncs2)OC1=O` (stereo not drawn), the molecule was called inactive.

With `Cc1cc2nc(CSc3ccc(Cl)cc3)cc(=O)n2[nH]1`, the molecule was classed as inactive.

For `Cc1cc(C)c2sc(NC(=O)C3=COCCO3)nc2c1`, the molecule was classed as inactive.

Regarding `O=C(c1nnc(-c2ccc(Cl)cc2)o1)C1CCCC1`, the outcome was inactive.

On to `CN(C)Cc1ccccc1Sc1ccccc1Br`, for which the call was inactive.

In the case of `C(#CCN1CCOCC1)COCc1ccccc1`, the outcome was inactive.
